Values joined by “and” are separate entries in the source; they are usually repeats but may differ in a detail not shown here. Equal values may be shown once. About 83,000 compounds went through this panel and 20% of them were active in at least one assay; those are over-represented in the sample as a whole.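 Negative percent growth values reflect cell death: -40 means 40% of the cells present at the start died, and -100 means all died.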 Active and inactive are the calls of the source. How the source made its calls: active means growth percent below 10; inactive means the rest.
Each compound was assayed on MCF7 breast (assay: NCI-60 one-dose screen, 48 h (100 = growth as untreated, 0 = no growth, -100 = all killed)). Details: 10 µM unless noted.

SMILES | growth
C/C=C1\NC(=O)[C@H]2CSSCCC=C[C@H](CC(=O)N[C@H](C(C)C)C(=O)N2)OC(=O)[C@H](C(C)C)NC1=O | -73.3% [0.1 µM] (active) and -95.5% [0.1 µM] (active)
CCC1OC2(C)CC(C#N)(C#N)C1(C#N)C(=N)O2 (centres undefined) | 39.8% [100 µM] (inactive)
N#Cc1nc(-c2cccc(-c3nc(C#N)c(N)o3)n2)oc1N | 58.8% [100 µM] (inactive) and -19.4% [100 µM] (active)
COC(=O)C(=O)C(C(=O)C(=O)Nc1ccccc1C(C)=O)c1nc2ccc(C(=O)c3ccccc3)cc2[nH]c1=O (centres undefined) | 25.6% [100 µM] (inactive) and 2.25% [100 µM] (active)
CC(=O)C1=C(C)N2C(=NC3=C(CCc4ccccc43)C2c2ccc(Cl)cc2)S1 (centres undefined) | 24.9% [100 µM] (inactive) and 9.75% [100 µM] (active)
CC(=O)C1=C(C)N2C(=NC3=C(CCc4ccccc43)C2c2cccc(Br)c2)S1 (centres undefined) | 35.9% [100 µM] (inactive) and 33.8% [100 µM] (inactive)
Cc1ccc(/C=C2/N=C(N/N=C\c3ccccc3)NC2=O)cc1 | 1.56% [100 µM] (active) and 22.5% [100 µM] (inactive)
OCc1ccccc1OC1OC(CO)C(O)C(O)C1O (centres undefined) | 120% [100 µM] (inactive) and 82.9% [100 µM] (inactive)
CCCCCCCCOC(=O)C12Oc3ccc(-c4ccc5c(c4O)C(O)=C4C(=O)CC(C)C(O)C4(C(=O)OCCCCCCCC)O5)c(O)c3C(O)=C1C(=O)CC(C)C2O (centres undefined) | -22.3% [100 µM] (active) and -100% [100 µM] (active)
COC(=O)c1ccc(NC(=O)O/N=C(\Cl)C(C)C)cc1 | -87.1% [100 µM] (active) and -100% [100 µM] (active)
CC1(C)S[C@H](CN)N[C@H]1C(=O)OC(c1ccccc1)c1ccccc1 | -8.91% [100 µM] (active) and -100% [100 µM] (active)
COc1cc2c(cc1C1COc3cc4occc4cc3C1=O)OCO2 (centres undefined) | 65.2% [100 µM] (inactive) and 62.9% [100 µM] (inactive)
Cc1ccc(/C=N/Nc2ccccn2)s1 | 13.4% [100 µM] (inactive) and 0.177% [100 µM] (active)
CCCCCCSC[C@H](OC(C)=O)[C@@H](OC(C)=O)[C@@H](OC(C)=O)[C@@H](COC(C)=O)OC(C)=O | 28.8% [100 µM] (inactive) and 79.7% [100 µM] (inactive)
N#CC1(C#N)N[C@@H](c2ccsc2)[C@H]2C(=O)N(c3ccccc3)C(=O)[C@H]21 | 22.5% [100 µM] (inactive) and 12.4% [100 µM] (inactive)
NC(=O)CC1OC(=O)Cc2cc3c(c(O)c21)C(=O)c1c(O)cccc1C3=O (centres undefined) | 30.4% [100 µM] (inactive)
N#CC1(C#N)C2CCCCC23OC(=N)C1(C#N)C(c1ccco1)O3 (centres undefined) | -54% [100 µM] (active)
COc1ccc(-c2coc3c4c(ccc3c2=O)OCO4)cc1OC | 53.7% [100 µM] (inactive) and 32.9% [100 µM] (inactive)
NC(Cc1ccc(S(=O)(=O)O)cc1)C(=O)NC(Cc1ccc(S(=O)(=O)O)cc1)C(=O)NC(Cc1ccc(S(=O)(=O)O)cc1)C(=O)NC(Cc1ccc(S(=O)(=O)O)cc1)C(=O)O (centres undefined) | 87.7% [100 µM] (inactive) and 83.5% [100 µM] (inactive)
CC(=N/N=C/c1ccccn1)/C(C)=N/N=C(C)/C(C)=N/N=C(C)/C(C)=N/N=C(C)/C(C)=N\N=C\c1ccccn1 | 84.9% [100 µM] (inactive) and 89.9% [100 µM] (inactive)

SMILES | growth
CCOc1cc2c(cc1O)C=C[C@@H]1[C@@H]2CC[C@]2(C)[C@@H](O)CC[C@@H]12 | -21% [100 µM] (active) and -100% [100 µM] (active)
Cc1ccc(/C=N/Nc2nncc3ccccc23)s1 | 19% [100 µM] (inactive) and 4.27% [100 µM] (active)
CCCCC1C(=O)N(c2ccc(S(=O)(=O)Nc3ccccn3)cc2)N(c2ccc(O)c(C(=O)O)c2)C1=O (centres undefined) | 121% [100 µM] (inactive) and 87.3% [100 µM] (inactive)
O=C(O)CCCC(=O)Nn1c(Cc2ccc(Cl)cc2)n[nH]c1=O | 78.3% [100 µM] (inactive) and 78.8% [100 µM] (inactive)
NC(N)=Nc1ccc(CC(N)C(=O)O)cc1 (centres undefined) | 93.7% [12.5 µM] (inactive) and 76.9% [12.5 µM] (inactive)
Cc1ccc(OCC2OC(n3cnc4c(Cl)nc(Cl)nc43)CC2Oc2ccc(C)cc2)cc1 (centres undefined) | -91.5% [100 µM] (active) and -93.1% [100 µM] (active)
N#CC(=S)Nc1ccc(F)cc1 | 13.1% [100 µM] (inactive) and -70.2% [100 µM] (active)
Cc1ccc(NC(=O)/C(=N\NC(N)=O)c2c(O)c3ccccc3[nH]c2=O)cc1 | 92.8% [100 µM] (inactive) and 85.4% [100 µM] (inactive)
COC(=O)C(/C(=N/NC(N)=O)C(=O)Nc1ccc(C)cc1)c1nc2ccc([N+](=O)[O-])cc2[nH]c1=O (centres undefined) | 68.7% [100 µM] (inactive) and 41.2% [100 µM] (inactive)
COC(=O)C1CCC(=O)N1CN(C(C)=O)c1cccc(O)c1 (centres undefined) | 90.1% [100 µM] (inactive) and 83.5% [100 µM] (inactive)
COC(=O)C(=O)C(C(=O)C(=O)Nc1nc2ccc(C)cc2s1)c1nc2ccc([N+](=O)[O-])cc2[nH]c1=O (centres undefined) | 60.3% [100 µM] (inactive) and 57.7% [100 µM] (inactive)
O=C1c2ccccc2-c2c1c1ccccc1c(=O)n2CCO | 6.81% [100 µM] (active) and -32.3% [100 µM] (active)
Clc1ccc(C2NN=C3c4ccccc4OCC32)cc1 (centres undefined) | -15.5% [100 µM] (active) and -82.5% [100 µM] (active)
COc1cc2c3cc1Oc1c(OC)c(OC)cc4c1C(Cc1ccc(O)c(c1)-c1cc(ccc1OC)CC3N(C)CC2)N(C)CC4 (centres undefined) | 10.3% [100 µM] (inactive) and -92.9% [100 µM] (active)
O=C(Nc1cccc(NC(=O)C(=O)C2CCC3=C(Sc4ccccc4N3)C2=O)n1)C(=O)C1CCC2=C(Sc3ccccc3N2)C1=O (centres undefined) | 51.4% [100 µM] (inactive) and 4.4% [100 µM] (active)
Cc1ccc(F)cc1NC(=O)O/N=C(\Cl)C(C)C | 72.4% [100 µM] (inactive) and 46.2% [100 µM] (inactive)
O=C1NC(N/N=C\c2ccccc2)=N/C1=C/c1ccccc1 | -46% [100 µM] (active) and -100% [100 µM] (active)
COc1ccc(OC)c(N(CN2C(=O)CCC2C(=O)O)C(C)=O)c1 (centres undefined) | 86% [100 µM] (inactive) and 95.9% [100 µM] (inactive)
COc1c(O)ccc(C2=Cc3ccc(O)cc3OC2)c1OC | -13.9% [100 µM] (active) and -13.3% [100 µM] (active)
